Records with an inconclusive call do not appear. Activity calls are given as the source filed them. Calls come from the whole dose curve; as a rule, active = well fitted curve in the direction sought with a large enough effect; inconclusive = small, poorly fitted or top-dose-only effect, or another doubt; inactive = no such curve, though single readings can be large; an effect the other way counts as inactive or inconclusive.

Potency and outcome data for 19 molecules are collected here from PubChem BioAssay (NCATS).

The target in experiment [1] is N-terminal Xaa-Pro-Lys N-methyltransferase 1 (Homo sapiens) (UniProt Q9BV86). Kind of experiment: qHTS Assay for Inhibitors of N-terminal methyltransferase 1 (NTMT1): LOPAC validation of the NTMT1 SAHH-coupled ThioGlo3 Assay (AID 1347143). Note: nearly all actives have a fitted effect of over 70% in size. Note: potency is the fitted concentration of half-maximal effect. A digest of the protocol:
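Fluorescence read-out (excitation 340nm, emission 450nm) of SAH-derived thiol, measured via SAHH coupling and ThioGlo3, taken immediately and after a 30 min room-temperature reaction, then normalized to the background read. Enzyme: NTMT1 at 125nM; cofactor SAM 100uM in the added reagent.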

The target in experiment [2] is Lysine-specific demethylase 5B (Homo sapiens) (UniProt Q9UGL1). The experiment can be described thus: Optimization screen for KDM5B Histone Demethylases FDH coupled qHTS against the LOPAC library (AID 1347166). The method in brief:
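KDM5BDeltaAP (200nM final) preincubated 10 min with compound, then 12.5uM H3K4Me3, 25uM a-ketoglutarate, ascorbate, Fe(II), NAD+ and FDH added; 50mM HEPES pH 7.5, 0.01% Tween-20. NADH fluorescence (340/450 nm) change over 30 min, room temperature.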
A general note: In qHTS, concentration-response curves come from the screen itself.

A short description of experiment [3]: Confirmatory screen GU Rhodamine qHTS for Zika virus inhibitors qHTS (AID 1347157). Note: nearly all actives have a fitted effect of over 70% in size. Note: potency is the fitted concentration of half-maximal effect. A digest of the protocol: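 Enzyme 25 nM in Tris-HCl pH 8.0 + 0.01% Tween 20; compounds up to 114 microM, 15 min RT dark; + Rhod110 substrate 1.5 microM; read t0 and 15 min; delta fluorescence → % inhibition → 4-parameter Hill fit.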
A short description of experiment [4]: ZIKV-mCherry secondary qHTS for Zika virus inhibitors (AID 1347158). Note: top concentration of the series differs between compounds. The method in brief:
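Vero cells, 5,000/well, plated overnight at 37 °C, then compound added and infected with recombinant ZIKV-mCherry at MOI 1 for 48-72 h. PFA-fixed, Hoechst nuclear stain, high-content imaging; cells with mCherry intensity above 450 RFU scored infected, reported as percent infection.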

The test system of experiment [5] is Zika virus NS2B-NS3 protease (linked). Kind of experiment: 384 well plate NINDS AMC confirmatory qHTS for Zika virus inhibitors (AID 1347163). Note: potency is the fitted concentration of half-maximal effect; nearly all actives have a fitted effect of over 50% in size. Particulars: Recombinant NS2B-NS3 protease, Ac-VKTGKR-AMC fluorescence. The method in brief: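 Linked protease 5/30/60 nM final; cpds up to 1 mM final, ~15 min preinc. Substrate Ac-VKTGKR-AMC 30 microM final. RT, dark, 25 min; FI ex 355/em 460; normalized to no-enzyme/no-inhibitor ctrls.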

In experiment [6] the test system is Zika virus NS2B-NS3 protease (linked construct). The experiment can be described thus: 384 well plate NINDS Rhodamine confirmatory qHTS for Zika virus inhibitors (AID 1347164).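 Note: fluorescence from protease cleavage of Ac-LKRR-rhodamine 110 substrate; potency is the fitted concentration of half-maximal effect; nearly all actives have a fitted effect of over 65% in size.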 Particulars: rhodamine-110 peptide substrate fluorescence. A digest of the protocol:
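Fluorescence at 485/538 nm was measured 25 minutes after adding 10 microM Ac-LKRR-Rd substrate, in the dark at room temperature. The protease (5, 30 or 60 nM final) had been preincubated ~15 minutes with compound; aprotinin as control.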

Experiment [7] deals with Zika virus NS2B-NS3 protease. The experiment can be described thus: Primary screen GU AMC qHTS for Zika virus inhibitors (AID 1347154). Note: nearly all actives have a fitted effect of over 70% in size. Note: potency is the fitted concentration of half-maximal effect. A digest of the protocol:
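Unlinked Zika NS2B hydrophilic domain/NS3 protease domain noncovalent complex (25 nM final) in 10 mM Tris-HCl pH 8.0, 0.01% Tween 20, with AMC peptide substrate. Fluorescence (ex 340, em 450 nm) change over 15 min, room temperature; percent inhibition fitted to 4-parameter Hill equation.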

Experiment [8] is described as follows: qHTS of pediatric cancer cell lines to identify multiple opportunities for drug repurposing: Confirmatory screen for Rh30 cells (AID 1347126). Note: nearly all actives have a fitted effect of over 55% in size. Note: potency is the fitted concentration of half-maximal effect. The method in brief:
(§1)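 Cells (500-1,000/well) in growth media were settled 5 h at 37 degrees C, then given compounds for 48 h. Viability was read as CellTiter-Glo luminescence. Primary runs used MIPE at 11 points (0.78 nM-46 µM) and NPC at 8 points (0.59 nM-46 µM); follow-ups used 11 points.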

A short description of experiment [9]: qHTS of pediatric cancer cell lines to identify multiple opportunities for drug repurposing: Confirmatory screen for OHS-50 cells (AID 1347128).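 Note: potency is the fitted concentration of half-maximal effect; compound exposure lasted 48 h at 37 degrees C; nearly all actives have a fitted effect of over 55% in size.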 A digest of the protocol: as §1
Experiment [10] can be described thus: qHTS of pediatric cancer cell lines to identify multiple opportunities for drug repurposing: Confirmatory screen for SK-N-SH cells (AID 1347129).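 Note: cells exposed to compound for 48 h before viability read; nearly all actives have a fitted effect of over 60% in size.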 The method in brief: as §1
Experiment [11] has as its system Zika virus NS2B-NS3 protease (unlinked complex). Kind of experiment: Primary screen GU Rhodamine qHTS for Zika virus inhibitors: Unlinked NS2B-NS3 protease assay (AID 1347159). Note: nearly all actives have a fitted effect of over 60% in size. The method in brief:
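Percent inhibition derives from the 15-min fluorescence change (ex 480, em 540 nm), normalized to no-enzyme and no-inhibitor wells. Reactions contained 25 nM NS2B-NS3 complex and 1.5 microM substrate in 10 mM Tris-HCl pH 8.0.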

In experiment [12] the test system is Zika virus NS2B-NS3 protease (linked construct). The experiment can be described thus: Primary screen NINDS Rhodamine qHTS for Zika virus inhibitors (AID 1347160). Note: nearly all actives have a fitted effect of over 55% in size. The method in brief:
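In 10 mM Tris-HCl pH 8.0 containing 0.01% Tween 20, linked NS2B-NS3 protease (25 nM final) is exposed to test compounds for 15 min. Cleavage of 1.5 microM Rhodamine110 substrate is tracked by fluorescence over 15 min.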

A further experiment concerns the target Furin (Homo sapiens) (UniProt P09958). Kind of experiment: Furin counterscreen qHTS for Zika virus inhibitors (AID 1347149).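 Note: purified recombinant full-length human furin enzyme at 5 nM; fluorescence gain from furin cutting a BOC-RVRR-AMC peptide substrate over 15 min; top concentration of the series differs between compounds; nearly all actives have a fitted effect of over 70% in size.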 A digest of the protocol: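 Fluorogenic cleavage of BOC-RVRR-AMC (2 microM final, Km ~15 µM) was monitored (ex 340, em 450 nm) at 37C after 15 min RT preincubation of 5 nM furin with compounds in HEPES pH 7.0 buffer with CaCl2 and Triton X-100. Percent inhibition was fitted to a 4-parameter Hill curve.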
Background: A counterscreen serves to expose hits that act by an unwanted route or on another target.

Experiment [13] relates to Zika virus NS2B-NS3 protease (unlinked). Kind of experiment: Optimization of GU AMC qHTS for Zika virus inhibitors: Unlinked NS2B-NS3 protease assay (AID 1347151). Note: series mostly up to about 52 µM; nearly all actives have a fitted effect of over 80% in size. The method in brief: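 Fluorescence gain (340/450 nm) over 15 min at room temperature, ~20% conversion, gave percent inhibition fitted to a 4-parameter Hill equation; enzyme was unlinked NS2B-NS3 (25 nM final), pH 8.0 Tris buffer.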

Sequence of N-terminal Xaa-Pro-Lys N-methyltransferase 1 (Homo sapiens) (Q9BV86 whole entry, looked up): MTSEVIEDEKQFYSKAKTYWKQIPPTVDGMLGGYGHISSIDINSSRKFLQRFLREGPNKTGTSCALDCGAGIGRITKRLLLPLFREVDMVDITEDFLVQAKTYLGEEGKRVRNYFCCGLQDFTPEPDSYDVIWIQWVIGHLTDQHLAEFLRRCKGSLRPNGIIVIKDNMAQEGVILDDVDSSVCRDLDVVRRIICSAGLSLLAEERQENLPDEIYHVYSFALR
Sequence of Lysine-specific demethylase 5B (Homo sapiens) (Q9UGL1 whole entry, looked up): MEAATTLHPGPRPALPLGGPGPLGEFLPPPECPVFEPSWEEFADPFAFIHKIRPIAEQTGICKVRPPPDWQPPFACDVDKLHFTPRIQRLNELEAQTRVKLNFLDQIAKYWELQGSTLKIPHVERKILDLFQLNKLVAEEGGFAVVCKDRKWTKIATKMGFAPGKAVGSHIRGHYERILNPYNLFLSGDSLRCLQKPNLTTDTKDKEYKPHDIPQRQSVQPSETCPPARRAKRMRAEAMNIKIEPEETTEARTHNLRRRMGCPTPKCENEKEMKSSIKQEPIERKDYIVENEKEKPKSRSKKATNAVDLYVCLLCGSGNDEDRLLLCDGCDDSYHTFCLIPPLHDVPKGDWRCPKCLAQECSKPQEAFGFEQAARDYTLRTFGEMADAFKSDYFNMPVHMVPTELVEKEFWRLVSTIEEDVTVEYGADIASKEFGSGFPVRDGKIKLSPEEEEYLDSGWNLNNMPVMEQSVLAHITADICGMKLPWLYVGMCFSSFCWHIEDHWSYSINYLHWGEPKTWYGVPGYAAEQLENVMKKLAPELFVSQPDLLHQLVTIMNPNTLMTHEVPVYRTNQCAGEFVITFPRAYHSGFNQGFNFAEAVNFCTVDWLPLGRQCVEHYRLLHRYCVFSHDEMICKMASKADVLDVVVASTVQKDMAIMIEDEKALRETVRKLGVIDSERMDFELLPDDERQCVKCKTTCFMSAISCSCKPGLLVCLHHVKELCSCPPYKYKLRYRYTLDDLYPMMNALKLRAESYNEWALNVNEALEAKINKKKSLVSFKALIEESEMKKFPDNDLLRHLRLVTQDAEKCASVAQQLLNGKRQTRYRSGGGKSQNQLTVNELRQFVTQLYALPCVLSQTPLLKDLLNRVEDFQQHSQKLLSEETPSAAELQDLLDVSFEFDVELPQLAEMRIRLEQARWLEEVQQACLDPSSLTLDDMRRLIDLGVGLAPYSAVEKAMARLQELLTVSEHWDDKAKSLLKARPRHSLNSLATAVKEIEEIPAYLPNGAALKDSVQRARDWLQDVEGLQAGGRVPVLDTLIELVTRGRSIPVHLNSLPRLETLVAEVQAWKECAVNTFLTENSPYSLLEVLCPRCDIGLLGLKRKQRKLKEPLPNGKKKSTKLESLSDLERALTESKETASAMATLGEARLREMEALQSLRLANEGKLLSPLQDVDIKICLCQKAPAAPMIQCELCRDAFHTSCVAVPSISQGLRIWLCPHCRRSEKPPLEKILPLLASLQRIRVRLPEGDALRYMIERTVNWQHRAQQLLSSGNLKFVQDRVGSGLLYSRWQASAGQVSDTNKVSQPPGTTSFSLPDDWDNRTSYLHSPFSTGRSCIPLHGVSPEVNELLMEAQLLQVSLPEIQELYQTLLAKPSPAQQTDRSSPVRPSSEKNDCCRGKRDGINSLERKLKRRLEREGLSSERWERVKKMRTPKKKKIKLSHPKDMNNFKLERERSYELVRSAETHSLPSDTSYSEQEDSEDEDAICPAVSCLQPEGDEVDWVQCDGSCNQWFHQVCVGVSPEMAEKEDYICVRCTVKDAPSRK
Sequence of Furin (Homo sapiens) (P09958 whole entry, looked up): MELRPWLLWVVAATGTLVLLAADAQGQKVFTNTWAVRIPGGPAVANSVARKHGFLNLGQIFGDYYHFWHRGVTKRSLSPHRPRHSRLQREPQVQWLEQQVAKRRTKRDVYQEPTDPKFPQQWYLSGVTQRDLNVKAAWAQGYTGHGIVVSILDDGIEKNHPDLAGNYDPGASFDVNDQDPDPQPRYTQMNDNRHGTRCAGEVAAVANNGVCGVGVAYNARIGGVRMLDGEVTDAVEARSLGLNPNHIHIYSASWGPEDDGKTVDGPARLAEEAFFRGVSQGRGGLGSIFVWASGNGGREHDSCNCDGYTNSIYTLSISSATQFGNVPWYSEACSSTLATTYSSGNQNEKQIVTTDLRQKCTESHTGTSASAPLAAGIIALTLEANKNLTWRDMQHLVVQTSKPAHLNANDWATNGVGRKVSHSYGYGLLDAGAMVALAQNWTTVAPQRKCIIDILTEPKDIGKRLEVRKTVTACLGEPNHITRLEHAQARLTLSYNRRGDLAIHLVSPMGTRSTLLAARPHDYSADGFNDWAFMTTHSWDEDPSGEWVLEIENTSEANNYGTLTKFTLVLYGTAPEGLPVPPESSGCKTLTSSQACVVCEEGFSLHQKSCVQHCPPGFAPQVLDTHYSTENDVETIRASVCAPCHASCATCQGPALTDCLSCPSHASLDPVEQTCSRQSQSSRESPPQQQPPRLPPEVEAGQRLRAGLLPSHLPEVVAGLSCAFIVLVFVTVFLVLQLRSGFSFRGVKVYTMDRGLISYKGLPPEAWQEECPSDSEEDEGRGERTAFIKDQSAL

Turning to `O=C(N[C@H]1CN2CCC1CC2)c1ccc(Cl)cc1`, the Potency entry in [1] is “inactive”. Also, the result in [2] was inactive.
On to `CC[C@@]1(O)C(=O)OCc2c1cc1n(c2=O)Cc2cc3ccccc3nc2-1`, for which, in [1], the Potency was 3.55 µM (active). In experiment [2], the result was inactive.
On to `O=C1C(I)=CC(=C(c2cc(I)c(O)c(I)c2)c2ccccc2C(=O)O)C=C1I`, for which the Potency is 2.82 µM (active) in experiment [3], 50.1 µM (active) in experiment [5] and 8.91 µM (active) in experiment [6]. Further, the outcome in experiment [4] was inactive.
In the case of `O=[N+]([O-])c1c(Cl)c(Cl)cc(Cl)c1Cl`, the Potency result in experiment [3] is “inactive”.
On to `CC1=C(O)C(=O)C=C2C1=CC=C1[C@@]2(C)CC[C@@]2(C)[C@@H]3C[C@](C)(C(=O)O)CC[C@]3(C)CC[C@]12C`, for which the Potency in experiment [5] is 79.4 µM (active); in [6], 28.2 µM (active).
On to `NCc1cc(=O)[nH]o1`, for which the Potency entry in [1] and in [7] was “inactive” in each case. For the same molecule, the outcome in experiment [2] was inactive.
Consider `CC[C@@H]1C(=O)OC[C@@H]1Cc1cncn1C`, for which, in [1], the Potency result was “inactive”.
`Cc1ccccc1-n1c(Cn2ncc3c(N)ncnc32)nc2cccc(C)c2c1=O`: the Potency result in experiment [8], in [10], in experiment [7], in experiment [11] and in [12] was “inactive” in each case. Also, the Potency in [9] was 23.3 µM (active).
For the molecule `C=CCN1CC[C@]23CCCCC2[C@H]1Cc1ccc(O)cc13` (some centres undefined), the Potency entry (in experiment [1]; with Furin (Homo sapiens)) was “inactive” each time. Moreover, the call in experiment [2] was inactive.
As to `S=C(SSC(=S)N1CCCCC1)N1CCCCC1`, in [8], the Potency is 36.9 µM (active). In addition, the Potency entry in experiment [10] and in [7] was “inactive” throughout.
As for `Cc1nccc2c1[nH]c1ccccc12`, the results for the Potency in [1] and in experiment [7] were 79.4 µM (active) and 26.7 µM (active), respectively.
For `NC1CCc2cc(O)c(O)cc2C1` (centres undefined), the Potency in [1] was 22.4 µM (active). In addition, the Potency entry in [13] and in experiment [7] was “inactive” each time.
As for `c1ccc2sc(C3(N4CCCCC4)CCCCC3)cc2c1`, the Potency entry in [1] and in [7] was “inactive” throughout. The molecule was called inactive in experiment [2].
In the case of `C[C@]12CCC3C(CC[C@H]4C[C@H](O)CC[C@]34C)C1CC[C@@H]2C(=O)CO` (some centres undefined), the Potency entry in [1] and in [13] was “inactive” each time. The molecule was called inactive in experiment [2].
For the molecule `COC(=O)[C@@H](N)CCCN=C(N)N[N+](=O)[O-]`, the Potency entry in [1], in experiment [13] and in experiment [7] was “inactive” each time. The result in experiment [2] was inactive.
Regarding `CC[C@@H](C(N)=O)N1CCCC1=O`, the Potency result in [1] and in experiment [7] was “inactive” each time. Moreover, in experiment [2], the outcome was inactive.
Regarding `S=C(NC1CCCCC1)N1CCC(c2cnc[nH]2)CC1`, the Potency result in experiment [1], in [7], in [11] and in experiment [12] was “inactive” throughout. In experiment [2], the molecule was classed as inactive.
Regarding `C/C=C(/C)C(=O)O[C@H]1C(C)=C2[C@H]([C@@H]1OC(=O)CCCCCCC)[C@@](C)(OC(C)=O)C[C@H](OC(=O)CCC)[C@@]1(O)[C@H]2OC(=O)[C@@]1(C)O`, the Potency result in experiment [1] and in experiment [7] was “inactive” each time. The call in experiment [2] was inactive.
As for `COc1ccc2c(c[n+](C)c3c4cc5c(cc4ccc23)OCO5)c1OC`, the Potency in experiment [1] was 25.1 µM (active).
